In all, about 1,200 compounds went through this assay and about 650 (54%) were called active. Inconclusive results (about 5%) are left out.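 Rule for the calls: active = signal-lowering curve whose fitted half-maximal concentration is at or below ten times the top valid dose tested; inconclusive = flat curve with 30 to 70% inhibition, or poor fit; inactive = signal increase, flat within 30%, or potency beyond limit.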 The set was probably picked from earlier hits. Not all results are given here. Results with a measured potency or affinity are listed apart.
Test: inhibitors of LMP1-driven NF-kB reporter, dose response, cell-based, HEK293, luciferase, cherry-pick (AID 588343)
Settings: HEK293 LMP1 TES2 NF-kB luciferase reporter, 16 h; series mostly up to 35 µM

outcome, inactive:
Cc1cc(N)nc(=O)n1C1CC(O)C(CO)O1 (stereo unspecified)
O=C1CN(C(=O)c2ccc(F)c(S(=O)(=O)N3CCOCC3)c2)c2ccccc2N1
COc1ccc(C(=O)OCC(=O)c2c[nH]c3ccccc23)cc1OC
O=C(O)c1cc(=O)c2c(OCC(O)COc3cccc4oc(C(=O)O)cc(=O)c34)cccc2o1
Cc1ccc(NS(=O)(=O)c2ccc(NC(=O)C(C)Sc3ccc(Cl)cc3)cc2)c(C)c1 (stereo unspecified)
COc1ccc(CNC(=O)COC(=O)[C@@H]2CCCN2C(=O)c2cccs2)cc1
O=[N+]([O-])c1ccc(Cl)c(S(=O)(=O)NCC2CCCO2)c1 (stereo unspecified)
CSc1ccc2c(c1)C(N1CCN(C)CC1)Cc1ccccc1S2 (stereo unspecified)
O=C(c1ccc(C#CC2(O)CCCCC2)cc1)N1CCN(C(c2ccccc2)c2ccccc2)CC1
COCCNC(=O)NC12CC3(C)CC(C)(CC(C)(C3)C1)C2
COc1cc(CC(=O)N(c2ccccc2)c2nc(C)cs2)cc(OC)c1OC
Clc1ccc(-c2ccnc(Oc3ccc4ccccc4c3)n2)cc1
Cc1ccc(-c2cc(N)n3nc(-c4ccc(C)cc4)cc3n2)cc1
COC(=O)c1ccccc1NC(=O)CC(=O)Nc1ccccc1C(=O)OC
Cc1nc(SCC(=O)c2cccc([N+](=O)[O-])c2)n[nH]1
C[C@H](CO)N1C[C@H](C)[C@@H](CN(C)C(=O)NC2CCCCC2)Oc2c(NS(=O)(=O)c3cn(C)cn3)cccc2C1=O
NC1=NC(=O)NC1(c1ccccc1)c1ccccc1
C[C@H](NC(=O)N1CCn2c1nc1ccccc12)C(=O)NCC1CCCO1 (stereo partly specified)
COc1cc2nc(N3CCN(C(=O)C4CCCO4)CC3)nc(N)c2cc1OC (stereo unspecified)
CCOC(=O)OC(C)OC(=O)[C@@H]1N2C(=O)[C@@H](NC(=O)[C@H](N)c3ccccc3)[C@H]2SC1(C)C (stereo partly specified)
CSc1oc(-c2ccc(F)cc2)nc1S(=O)(=O)c1ccc(F)cc1
CC(NC(=O)CCOc1ccccc1)c1ccccc1 (stereo unspecified)
O=C(O)c1cn2c3c(ccc(Cl)c3c1=O)OCC2
Oc1cccc(/C=N/NC(=S)NCCN2CCOCC2)c1O
CN(C)CCC(c1ccccc1)c1ccccn1 (stereo unspecified)
COC(=O)CN(c1ccccc1F)S(=O)(=O)c1ccc(C)cc1
CC(=O)O[C@H]1CC[C@@]2(C)C(=CC[C@H]3[C@@H]4CC[C@H](C(C)=O)[C@@]4(C)CC[C@@H]32)C1
CN(C)/C=C/C(=O)c1ccc2noc(-c3ccccc3)c2c1
CCON1C(=O)C2(CCCCC2)C(=O)C12C=CCCC2 (stereo unspecified)
CCN(CC)c1ccc(NC(=O)c2cccc(F)c2)c(C)c1
CCOC(=O)CCSc1nc(N2CCOCC2)c2c(c1C#N)CC(C)(C)OC2
CSc1nc(C)nc2c1c(=O)n(C)c(=O)n2C
COCCn1c(SCc2ccc(C(=O)OC)o2)nnc1-c1c[nH]c2ccccc12
CCOc1ccc(NC(=O)CCc2nnc3ccc(N4CCC5(CC4)OCCO5)nn23)cc1
COc1ccc(C2CC(C(F)(F)F)n3ncc(C(=O)NCc4cccnc4)c3N2)cc1OC (stereo unspecified)
CCCCCC(=O)NC(=S)Nc1ccc(Br)cc1C
CC(CNC1CCCCC1)OC(=O)c1ccccc1 (stereo unspecified)
CCC(=O)NC(=S)Nc1ccccc1C(F)(F)F
CCN(C(=O)c1cccc(NC(=O)c2ccccc2)c1)C1CCCCC1
COc1ccc(C(=O)N(CN2CCCC2=O)c2cc(C)on2)cc1OC
O=C1OCC2=C1C(c1ccc3c(c1)OCO3)c1cc3c(cc1O2)OCO3 (stereo unspecified)
CNC1(C)[C@H]2CC[C@H](C2)C1(C)C (stereo partly specified)
Cc1ccc(NC(=O)/C=N/OCC(=O)NCc2ccccc2Cl)cc1
COCC(=O)N(C)c1nnc(-c2ccccn2)s1
Cc1cc(C)cc(C(=O)NCCC(=O)NCc2cc(=O)n(C)c(=O)n2C)c1
CCOCCCNC(=O)CN1C(=O)/C(=C\c2ccc(C)cc2)Sc2ccccc21
Cc1ccc(S(=O)(=O)N2CCC[C@H]2C(=O)Nc2ccccc2C)cc1
CCN(C(=O)c1cc(OC)c(OC)c(OC)c1)C1CCCCC1
C[C@]12CC[C@@H]3c4ccc(OS(=O)(=O)O)cc4CC[C@H]3[C@@H]1CCC2=O
O=c1c([N+](=O)[O-])cn(Cc2ccccc2)c(=O)n1Cc1ccccc1
C[C@@]12C(=O)N(Cc3ccccc3)CC(=O)N1[C@H](/C=C/c1ccccc1)[C@@H]1C(=O)N(c3ccccc3)C(=O)[C@@H]12
O=c1cc(-c2ccccc2)[nH]c2ccc(F)cc12
O=C(C1CC1)N1N=C(c2ccc(Br)cc2)CC1(O)C(F)(F)F (stereo unspecified)
COc1cc(OC)cc(-c2c(C#Cc3ccsc3)c3cc(-c4cc(OC)c(OC)c(OC)c4)ccc3n2C)c1
Cc1cccn2c(=O)c(C=NCCO)c(NCc3ccco3)nc12
CCCc1nc(SCC(=O)NCc2ccco2)c2c(=O)n(C)c(=O)n(C)c2n1
Cc1cccc(Nc2nc(Cl)ncc2F)c1C
COc1ccccc1C=NN=Cc1ccccc1O
COC(CNC(=O)c1ccc(N2CCC3(CC2)OCCO3)c([N+](=O)[O-])c1)OC
CC(=O)Nc1ccc(NC(=O)C(c2ccccc2)c2ccccc2)cc1
CCOC(=O)[C@H]1[C@H]2COc3ccc(OC)cc3[C@@H]2N2C(=O)CN(C)C(=O)[C@@]12C
COc1ccc(C2=NN(C(=O)CSC3=NN4CCCC(=O)N=C4S3)C(c3cccc(OC)c3OC)C2)cc1 (stereo unspecified)
CCOC(=O)Nc1ccc2c(c1)N(C(=O)CN(C)C)c1ccccc1CC2
Cn1c(=O)c2c(ncn2CC(=O)Nc2cc(S(=O)(=O)N3CCCCC3)ccc2O)n(C)c1=O
CCCN1C(=O)C2(SC(NC(C)=O)=NN2C(C)=O)c2cc(C)cc(C)c21 (stereo unspecified)
CCC(C)[C@H](NC(=O)NCc1cccnc1)C(=O)OC (stereo partly specified)

Reference: PubChem BioAssay AID588343 (Broad Institute, 2011)
